# ERa coact pot: enhancers of ERα–SRC-1 coactivator binding, primary screen, biochemical, TR-FRET, ERα LBD, low estradiol; Estrogen receptor (Homo sapiens), P03372; coactivator binding (% of control), % at 25.6 µM; 86,000 compounds, 1.3% hits; TR-FRET ERalpha-LBD/SRC-Cy5 coactivator binding, 2 h; 100 = basal binding, no effect; in the data active = activity above about 200%;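 also: binding measured in presence of low estradiol as agonist stimulus; 0% = peptide alone without receptor and 100% = receptor with peptide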
# FAK blocker: FAK kinase inhibitors, primary screen, biochemical; AID 727, 2007; 97,000 compounds, 0.84% hits; biochemical FAK kinase activity assay; inhibition, %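 (tested at 7 µM)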; in the data active = inhibition above about 19%;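 also: 0% = DMSO and 100% = reference compound high control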
# ERb coact inh: inhibitors of ERβ-SRC1 coactivator interaction, primary screen, biochemical, TR-FRET, ERβ LBD, SRC-1 peptide. TR-FRET ER-beta LBD / SRC1-Cy5 peptide binding; receptor agonist-loaded with 1 µM estradiol. inhibition, % at 25.6 µM. 86,000 compounds, 1.3% hits;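 active = compounds whose percent inhibition of the receptor-coactivator binding signal exceeds about 50% in the single-dose screen, limit read from the data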;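 also: 0% = receptor plus peptide wells without compound and 100% = peptide-only wells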
# ERa coact inh: ERα–SRC-1 coactivator interaction inhibitors, primary screen, biochemical, TR-FRET, ERα LBD, estradiol-bound; Estrogen receptor (Homo sapiens), P03372; TR-FRET ER-alpha LBD / SRC-1 peptide; inhibition, % at 25.6 µM; 86,000 compounds, 1.7% hits; in the data active = inhibition above about 50%;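 also: 0% = receptor plus peptide control and 100% = peptide only without receptor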
# Smad3 FoxH1 inh: Smad3/FoxH1 peptide binding inhibitors, primary screen, biochemical, TR-FRET | 88,000 compounds, 0.29% hits | inhibition, % at 25 µM | Mothers against decapentaplegic homolog 3 (Homo sapiens), P84022 | TR-FRET Smad3/Dy647-FoxH1 peptide binding, europium anti-His;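 active = compounds that reduce the energy-transfer binding signal between the protein and its labelled peptide by more than half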;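 also: 0% = Smad3 plus labelled peptide maximal FRET and 100% = peptide-only background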
# Starred values were filed as active, the others as inactive; / = no result given; [ ] = remark or other dose. The list is not random: actives were taken first. Their share in the collection is about 3.3%.
SMILES,ERa coact pot,FAK blocker,ERb coact inh,ERa coact inh,Smad3 FoxH1 inh
N#Cc1cc([N+](=O)[O-])cnc1NCC(O)CO (stereo not given),/,-8,/,/,/
COCCOC(=O)c1[nH]c2c(c1C)C(=O)CC(c1ccccc1)C2 (stereo not given),82,1,8,-4,6
COc1ccc(NC(=O)N2CCN(c3cccc(C(F)(F)F)c3)CC2)cc1,106,1,20,14,33
CN1CCc2ccccc2[C@H]1Cc1ccccc1NC(=O)c1sc2ccccc2c1Cl,/,/,/,/,32
CN(C)S(=O)(=O)c1ccc(Nc2ccc(O)c3c2C(=O)c2c([N+](=O)[O-])ccc(O)c2C3=O)cc1,/,/,/,/,30
CCOC(=O)c1c(NS(=O)(=O)c2ccc(Br)cc2)sc2c1CCC2,42,5,56*,61*[fluorescence artefact?],5
C/C(N)=C(/C#N)C(=O)CSc1nnc(Nc2cccc(C)c2)s1,17,14,96*[fluorescence artefact?],91*[fluorescence artefact?],1
CC1=N[C@@](C)(COC(=O)[C@]2(C)N[C@](C)(CO)CO2)COC1=O,/,/,/,/,-1
Cc1ccc(-c2nnc(SCC(=O)Nc3ccc4c(c3)oc3ccccc34)n2C)c(Cl)c1,103,0,1,5,-1
CCOc1ccc(OCC)c(NC(=O)c2[nH]c(C)c(C(C)=O)c2C)c1,249*[fluorescence artefact?],-13,38,54*[fluorescence artefact?],-6
Cn1c(=O)c2[nH]c(CCCCC(=O)O)nc2n(C)c1=O,/,/,/,/,2
COCCOC(=O)c1[nH]c2c(c1C)C(=O)CC(c1ccc(F)cc1)C2 (stereo not given),122,-1,-7,2,-4
COc1ccc(C(=O)c2sc(Nc3ccccc3)c(C(=O)Nc3ccc(OC)c(OC)c3)c2N)cc1,/,0,/,/,/
Cc1noc(C)c1C(=O)N1CCN(C(=O)c2sc3cc(Cl)ccc3c2Cl)CC1,111,-1,69*[fluorescence artefact?],-4,8
CCOC(=O)c1c(C)[nH]c(C)c1C(=O)CSc1nnc(-c2cc(OC)c(OC)c(OC)c2)o1,313*,1,-3,-42,-7
CCCCCCc1nc2c(=O)[nH]c3ccccc3c2o1,249*[fluorescence artefact?],/,8,8,15
CCOC(=O)Nc1ccc(OC)cc1S(=O)(=O)N1CCCCC1,66,-4,74*[fluorescence artefact?],74*[fluorescence artefact?],11
COc1ccccc1N1CSC2=C(C#N)C(c3ccc(SC)cc3)CC(=O)N2C1 (stereo not given),45,-1,61*[fluorescence artefact?],64*[fluorescence artefact?],7
O=C(CCCSc1nnnn1-c1cccc2ccccc12)c1ccc(F)cc1,/,3,/,/,/
CCOC(=O)c1cnn(-c2nc(C)nc3sc4c(c23)CCC4)c1N,119,/,6,20,2
C/C(Nc1ccc(Cl)cc1)=C(/C#N)C(N)=O,90,3,-1,-1,7
Cc1cc(S(=O)(=O)Nc2ccc(C(=O)N3CCN(C(=O)c4ccco4)CC3)cc2)ccc1F,/,1,/,/,/
c1ccc(-c2ccc(-c3ccc(C4=NCCN4)cc3)o2)cc1,/,/,/,/,-3
CN(CC1CCCO1)S(=O)(=O)c1ccc(C(=O)Nc2nc3cc4c(cc3s2)OCO4)cc1 (stereo not given),86,1,19,63*[fluorescence artefact?],4
COc1ccccc1N(C(=O)c1snc(C(N)=O)c1N)C(C(=O)NC1CCCC1)c1ccco1 (stereo not given),81,7,-7,1,8
SMILES,ERa coact pot,FAK blocker,ERb coact inh,ERa coact inh,Smad3 FoxH1 inh
CCS(=O)(=O)n1nc(-c2ccc(Cl)cc2)nc1SC,104,4,1,3,4
O=S(O)O.O=S(O)O.[Co].[NH2-].[NH2-].[NH2-].[NH2-],/,/,/,/,6
CC(CO)(CO)N=Cc1cc(I)cc(I)c1O,/,/,/,/,-6
CCOC(=O)c1c(NC(=O)CSc2nnc(CNC(=O)c3ccco3)n2C)sc2c1CCC2,76,-4,23,65*,6
COc1ccc2c(c1)-c1ccccc1S(=O)(=O)N2C(C)=O,25,-3,63*[fluorescence artefact?],87*[fluorescence artefact?],1
CC(C)(CC(=O)Nc1ccccc1)C(=O)O,/,/,/,/,2
N#CC(C(=O)Nc1ccc(Cl)cc1)=C1Nc2ccccc2N1,163,6,6,54*,4
CN(C)c1nccc(Nc2ccccc2)c1C#N,126,0,-12,99*[fluorescence artefact?],-10
NC(N)=N[C@@H]1C(O)[C@H](N=C(N)N)[C@@H](O)C(O)[C@H]1O (stereo not given in full),/,/,/,/,7
COC(=O)c1ccc(NC(=O)CN(Cc2ccc(Cl)cc2)S(C)(=O)=O)cc1,110,2,0,3,-2
CCN(CC)c1ccc(-c2nnc(SCC(=O)Nc3ccccc3C#N)n2-c2ccccc2)cc1,104,1,29,52*[fluorescence artefact?],-4
Cc1cc(NC(=O)CSc2nc3c(c(-c4cccnc4)c2C#N)CCC3)no1,258*[fluorescence artefact?],-14,19,22,-296
CC(=O)c1c(COC(=O)c2ccco2)nc2ccccc2[n+]1[O-],39,/,61*,64*,17
Cc1ccc(-c2nnn(CC(=O)Nc3ccccc3N3CCOCC3)n2)cc1,113,0,-7,-2,5
CCN1CCc2c(sc3c2c(NCc2ccco2)nc2nnnn23)C1,20,/,62*[fluorescence artefact?],85*[fluorescence artefact?],-1
Cc1cccc(-n2c(C)cc(/C=N/n3cnnc3)c2C)c1,94,3,0,-2,-5
CN(C)c1ccc(N=Cc2ccco2)cc1,66,5,70*,29,21
Cn1c(SCc2cc(=O)n3cc(Br)ccc3n2)nnc1C1COc2ccccc2O1 (stereo not given),65,-6,49,68*,-3
O=C(CSc1ncnc2c1oc1ccccc12)N1CCCc2ccccc21,202*[fluorescence artefact?],-2,39,33,16
Cc1nc(-c2ccccc2)nc2[nH]c(-c3ccccc3)cc(=O)c12,334*[fluorescence artefact?],1,44,24,5
O=C(Nc1ccc2nc(-c3ccco3)c(-c3ccco3)nc2c1)NC1CC1,7,92*,109*[fluorescence artefact?],100*[fluorescence artefact?],45
CCCc1cc2c(=O)c(-c3ccc4c(c3)OCCO4)coc2cc1OC(=O)c1ccco1,122,0,21,51*,9
CN(C)c1ccc(C=Nc2ccc(N(C)C)cc2)cc1,78,7,58*[fluorescence artefact?],-21,1
O=C(c1cc2nc(-c3ccco3)cc(C(F)(F)F)n2n1)N1CCCc2ccccc21,101,/,15,14,-2
COc1ccccc1OCC(=O)Nc1nc(-c2ccc(S(=O)(=O)N3CCOCC3)cc2)cs1,217*[fluorescence artefact?],0,15,27,-13
O=C(NCc1ccc(C(F)(F)F)cc1)C1CC(c2ccccc2[N+](=O)[O-])=NO1 (stereo not given),/,5,/,/,/
Cc1ccc2[nH]c(=O)c(C(c3nnnn3C(C)(C)C)N(Cc3ccco3)CC3CCCO3)cc2c1 (stereo not given),127,0,-7,-18,-6

# Compound activity from PubChem BioAssay.
